PubChem BioAssay AID1159580 (chemical genetic matrix, 2015)
The campaign covered roughly 5,500 compounds. About 2,000 (36%) were called active. Not shown: some 18% with an inconclusive outcome. Rule as the data show it: active = normalized growth mostly below about 0.91 (no sharp cut-off); inconclusive = no clear call, values can overlap the other calls; inactive = mostly above about 0.92. The list shows a part of the results.

Assay: chemical genetic growth profiling, strain panel (AID 1159580);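 also: tested at 20 µM; growth read once vehicle control cultures reached saturation at 30 °C; 1 = growth at the plate median or of vehicle wells; lower values mean less growth of the strain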
Conditions: S. cerevisiae deletion strains, growth OD

Measured: normalized growth

COC(=O)/C(C)=C\CC12OC(C)(C)C3CC(C=C4C(=O)c5c(OC)c6c(c(CC=C(C)C)c5OC431)OC(C)(CCC=C(C)C)C=C6)C2=O (centres undefined)
inactive: locus YAL021C, strain ccr4, stronger effect = lower value 0.991 | locus YAL026C, strain drs2, stronger effect = lower value 1.02 | locus YAL030W, strain snc1, stronger effect = lower value 1.03 | locus YBL061C, strain skt5, stronger effect = lower value 1.02 | locus YBR009C, strain hhf1, stronger effect = lower value 0.999 | locus YBR021W, strain FUR4, stronger effect = lower value 1.03 | locus YBR023C, strain chs3, stronger effect = lower value 1.01 | locus YBR171W, strain sec66, stronger effect = lower value 1.03 | locus YBR229C, strain ROT2, stronger effect = lower value 1.01 | locus YBR231C, strain swc5, stronger effect = lower value 1.03 | locus YBR279W, strain paf1, stronger effect = lower value 1.01 | locus YCL011C, strain gbp2, stronger effect = lower value 1.02 | locus YCL016C, strain dcc1, stronger effect = lower value 1.01 | locus YCL029C, strain bik1, stronger effect = lower value 0.983 | locus YCL061C, strain MRC1, stronger effect = lower value 1.01 | locus YCL069W, strain vba3, stronger effect = lower value 1.02 | locus YCR088W, strain abp1, stronger effect = lower value 1.02 | locus YDL005C, strain med2, stronger effect = lower value 1.03 | locus YDL035C, strain GPR1, stronger effect = lower value 0.964 | locus YDL040C, strain nat1, stronger effect = lower value 1.01 | locus YDL074C, strain BRE1, stronger effect = lower value 0.963 | locus YDL101C, strain DUN1, stronger effect = lower value 1.01 | locus YDL185W, strain tfp1, stronger effect = lower value 1.01 | locus YDL192W, strain arf1, stronger effect = lower value 0.987 | locus YDR001C, strain nth1, stronger effect = lower value 1.02 | locus YDR069C, strain doa4, stronger effect = lower value 1.03 | locus YDR101C, strain arx1, stronger effect = lower value 0.989 | locus YDR137W, strain rgp1, stronger effect = lower value 0.946 | locus YDR150W, strain NUM1, stronger effect = lower value 1.01 | locus YDR159W, strain sac3, stronger effect = lower value 1.06 | locus YDR162C, strain NBP2, stronger effect = lower value 0.941 | locus YDR195W, strain ref2 1.02 | locus YDR297W, strain sur2, stronger effect = lower value 1.04 | locus YDR318W, strain mcm21, stronger effect = lower value 0.982 | locus YDR334W, strain swr1, stronger effect = lower value 1.02 | locus YDR335W, strain msn5, stronger effect = lower value 1.02 | locus YDR388W, stronger effect = lower value 0.985 | locus YDR392W, strain spt3, stronger effect = lower value 0.966 | locus YDR502C, strain sam2, stronger effect = lower value 0.979 | locus YEL003W, strain gim4, stronger effect = lower value 1.01 | locus YEL037C, strain rad23, stronger effect = lower value 1.01 | locus YEL061C, strain CIN8 (second series), stronger effect = lower value 1.02 | locus YEL061C, strain CIN8, stronger effect = lower value 1 | locus YER015W, strain faa2, stronger effect = lower value 1.02 | locus YER016W, strain bim1, stronger effect = lower value 1.01 | locus YER110C, stronger effect = lower value 0.988 | locus YER111C, strain swi4, stronger effect = lower value 1.02 | locus YER155C, strain BEM2 (second series), stronger effect = lower value 1.02 | locus YER155C, strain BEM2, stronger effect = lower value 1.01 | locus YER167W, strain BCK2, stronger effect = lower value 0.993 | locus YFR010W, strain ubp6, stronger effect = lower value 1.03 | locus YGL078C, strain dbp3, stronger effect = lower value 0.989 | locus YGL086W, strain mad1, stronger effect = lower value 0.974 | locus YGL167C, strain pmr1, stronger effect = lower value 1.02 | locus YGL173C, strain kem1, stronger effect = lower value 1.02 | locus YGL227W, strain vid30, stronger effect = lower value 1.02 | locus YGL240W, strain doc1, stronger effect = lower value 1.02 | locus YGL248W, strain PDE1, stronger effect = lower value 0.986 | locus YGL253W, strain hxk2, stronger effect = lower value 1.01 | locus YGR135W, strain pre9, stronger effect = lower value 0.997 | locus YGR252W, strain gcn5, stronger effect = lower value 0.987 | locus YHR013C, strain ard1, stronger effect = lower value 0.996 | locus YHR027C, strain rpn1, stronger effect = lower value 1.02 | locus YHR030C, strain SLT2, stronger effect = lower value 1 | locus YHR079C, strain IRE1 (second series), stronger effect = lower value 1 | locus YHR094C, strain hxt1, stronger effect = lower value 1.01 | locus YHR129C, strain ARP1, stronger effect = lower value 0.985 | locus YHR142W, strain chs7, stronger effect = lower value 1.04 | locus YHR200W, strain rpn10, stronger effect = lower value 0.991 | locus YIL066C, strain RNR3, stronger effect = lower value 0.96 | locus YIL073C, strain SPO22, stronger effect = lower value 0.878 | locus YIL125W, strain kgd1, stronger effect = lower value 0.992 | locus YIR030C, strain dcg1, stronger effect = lower value 0.989 | locus YJL092W, strain hpr5, stronger effect = lower value 1.02 | locus YJL095W, strain BCK1 (second series), stronger effect = lower value 1.01 | locus YJL095W, strain BCK1, stronger effect = lower value 0.961 | locus YJL115W, strain asf1, stronger effect = lower value 1.03 | locus YJL129C, strain trk1, stronger effect = lower value 0.987 | locus YJL134W, strain LCB3, stronger effect = lower value 1 | locus YJL154C, strain vps35, stronger effect = lower value 1.02 | locus YJL164C, strain tpk1, stronger effect = lower value 0.988 | locus YJL166W, strain qcr8, stronger effect = lower value 1.01 | locus YJL168C, strain set2, stronger effect = lower value 0.982 | locus YJL187C, strain SWE1 (second series), stronger effect = lower value 0.976 | locus YJL187C, strain SWE1, stronger effect = lower value 1.01 | locus YJR043C, strain POL32, stronger effect = lower value 0.998 | locus YJR075W, strain HOC1, stronger effect = lower value 0.999 | locus YKL009W, strain mrt4, stronger effect = lower value 0.964 | locus YKL068W, stronger effect = lower value 0.992 | locus YKL085W, strain MDH1 (second series), stronger effect = lower value 0.993 | locus YKL085W, strain MDH1, stronger effect = lower value 0.993 | locus YKL160W, strain elf1, stronger effect = lower value 1.02 | locus YKR001C, strain vps1, stronger effect = lower value 0.97 | locus YKR026C, strain gcn3, stronger effect = lower value 1.02 | locus YKR091W, strain srl3, stronger effect = lower value 1.01 | locus YLL001W, strain dnm1, stronger effect = lower value 1 | locus YLL026W, stronger effect = lower value 1.01 | locus YLL041C, strain sdh2, stronger effect = lower value 1.02 | locus YLR027C, strain aat2, stronger effect = lower value 1.01 | locus YLR039C, strain RIC1, stronger effect = lower value 0.893 | locus YLR058C, strain SHM2, stronger effect = lower value 0.993 | locus YLR102C, strain apc9, stronger effect = lower value 1 | locus YLR221C, strain rsa3, stronger effect = lower value 1.02 | locus YLR258W, strain gsy2, stronger effect = lower value 1.03 | locus YLR262C, strain YPT6 (second series), stronger effect = lower value 0.993 | locus YLR262C, strain YPT6, stronger effect = lower value 0.986 | locus YLR268W, strain sec22, stronger effect = lower value 0.961 | locus YLR320W, strain mms22, stronger effect = lower value 1.01 | locus YLR330W, strain CHS5, stronger effect = lower value 1.01 | locus YLR342W, strain FKS1 (second series), stronger effect = lower value 0.977 | locus YLR342W, strain FKS1, stronger effect = lower value 1.03 | locus YLR357W, strain rsc2, stronger effect = lower value 1.01 | locus YLR370C, strain arc18, stronger effect = lower value 1.01 | locus YLR371W, strain rom2, stronger effect = lower value 1.02 | locus YLR384C, strain iki3, stronger effect = lower value 1.01 | locus YLR418C, strain cdc73, stronger effect = lower value 0.941 | locus YML016C, strain PPZ1, stronger effect = lower value 0.994 | locus YML032C, strain rad52, stronger effect = lower value 1 | locus YML120C, strain ndi1, stronger effect = lower value 1.01 | locus YML124C, strain tub3, stronger effect = lower value 0.994 | locus YMR058W, strain fet3, stronger effect = lower value 1.02 | locus YMR078C, strain ctf18, stronger effect = lower value 0.999 | locus YMR125W, strain sto1, stronger effect = lower value 1.02 | locus YMR129W, stronger effect = lower value 1.02 | locus YMR205C, strain PFK2, stronger effect = lower value 0.993 | locus YMR223W, strain ubp8, stronger effect = lower value 0.981 | locus YMR231W, strain pep5, stronger effect = lower value 0.99 | locus YMR263W, strain SAP30, stronger effect = lower value 1 | locus YMR307W, strain GAS1, stronger effect = lower value 1.08 | locus YNL067W, strain RPL9B, stronger effect = lower value 0.988 | locus YNL071W, strain lat1, stronger effect = lower value 1.02 | locus YNL128W, strain TEP1, stronger effect = lower value 0.991 | locus YNL209W, strain ssb2, stronger effect = lower value 1.01 | locus YNL233W, strain BNI4, stronger effect = lower value 0.988 | locus YNL248C, strain rpa49, stronger effect = lower value 1.03 | locus YNL250W, strain rad50, stronger effect = lower value 0.985 | locus YNL271C, strain bni1, stronger effect = lower value 0.982 | locus YNL298W, strain CLA4, stronger effect = lower value 0.976 | locus YNL307C, strain MCK1, stronger effect = lower value 0.997 | locus YNL322C, strain KRE1 (second series), stronger effect = lower value 1.01 | locus YNL322C, strain KRE1, stronger effect = lower value 1 | locus YNR049C, strain mso1, stronger effect = lower value 1.02 | locus YNR052C, strain pop2, stronger effect = lower value 0.983 | locus YOL012C, strain htz1 0.825 | locus YOL147C, strain pex11, stronger effect = lower value 0.991 | locus YOR001W, strain rrp6, stronger effect = lower value 1.03 | locus YOR061W, strain CKA2, stronger effect = lower value 0.984 | locus YOR069W, strain VPS5, stronger effect = lower value 0.996 | locus YOR070C, strain gyp1, stronger effect = lower value 1 | locus YOR080W, strain dia2, stronger effect = lower value 1.02 | locus YOR083W, strain WHI5, stronger effect = lower value 0.99 | locus YOR106W, strain vam3, stronger effect = lower value 1 | locus YOR136W, strain idh2, stronger effect = lower value 0.994 | locus YOR144C, strain elg1, stronger effect = lower value 0.995 | locus YOR184W, strain ser1, stronger effect = lower value 0.978 | locus YOR265W, strain rbl2, stronger effect = lower value 1.01 | locus YOR270C, strain vph1, stronger effect = lower value 1.05 | locus YOR290C, strain snf2, stronger effect = lower value 0.991 | locus YOR316C, strain cot1, stronger effect = lower value 0.986 | locus YPL051W, strain arl3, stronger effect = lower value 0.995 | locus YPL078C, strain atp4, stronger effect = lower value 1.03 | locus YPL106C, strain sse1, stronger effect = lower value 1.01 | locus YPL240C, strain hsp82, stronger effect = lower value 1.02 | locus YPL241C, strain CIN2, stronger effect = lower value 1 | locus YPR119W, strain clb2, stronger effect = lower value 0.992 | locus YPR141C, strain kar3, stronger effect = lower value 0.985 | locus YPR163C, strain tif3, stronger effect = lower value 0.975 | locus YPR167C, strain met16, stronger effect = lower value 0.972 | strain wtn01, stronger effect = lower value 0.984
